Laboratory results as given in PubChem BioAssay (NCI).
About 79,000 compounds went through this panel and 15% of them were active in at least one assay; those are over-represented in the sample as a whole. Active and inactive are the calls of the source. No stated cut-off is given here; in the data, active means growth inhibition above about 70%; inactive means the rest.

What was measured:
[1] = NCI Yeast Anticancer Drug Screen. Data for the rad50 strain (AID 155);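 further: 0% = growth of vehicle-only cultures of the same strain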; settings: S. cerevisiae rad50 strain growth inhibition; at 50.0 µM; stronger effect = higher value
How it was run: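 Compounds were tested on a yeast strain with an engineered DNA damage repair alteration; the reported value is growth inhibition normalised to vehicle treatment.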

[2] = NCI Yeast Anticancer Drug Screen. Data for the mec2-1 strain (AID 157); settings: S. cerevisiae mec2-1 strain, at 50.0 µM, stronger effect = higher value
How it was run: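 Yeast mec2-1 mutant treated with compound. Readout: growth inhibition vs vehicle controls.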

[3] = NCI Yeast Anticancer Drug Screen. Data for the sgs1 mgt1 strain (AID 161);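 further: 0% = growth of cultures given vehicle only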; settings: S. cerevisiae sgs1 mgt1 strain, at 50.0 µM, stronger effect = higher value
How it was run: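 Read-out: growth inhibition vs vehicle controls. Cells: mutant yeast strain deficient in DNA damage repair.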

[4] = NCI Yeast Anticancer Drug Screen. Data for the cln2 rad14 strain (AID 165);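 further: 0% = growth equal to vehicle treated cultures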; settings: S. cerevisiae cln2 rad14 strain, at 50.0 µM, stronger effect = higher value
How it was run: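 cln2 rad14 yeast strain; compound exposure; growth inhibition read vs vehicle controls.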

[5] = NCI Yeast Anticancer Drug Screen. Data for the bub3 strain (AID 167); settings: S. cerevisiae bub3 mutant strain, at 50.0 µM, stronger effect = higher value
How it was run: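 Growth of a checkpoint-deficient yeast mutant is measured after compound exposure. Values represent inhibition relative to vehicle.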

[6] = NCI Yeast Anticancer Drug Screen. Data for the mlh1 rad18 strain (AID 175); settings: S. cerevisiae mlh1 rad18 strain growth inhibition; at 50.0 µM; stronger effect = higher value
How it was run: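 Yeast w/ defined DNA-repair lesions; compound exposure; growth vs vehicle controls → % inhibition.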

Measured: growth inhibition

COC(=O)C(C)Oc1ccccc1 (stereo not given)
inactive: [1] 2.35% | [2] -28.2% | [3] -9.4% | [4] -4.8% | [5] -10% | [6] -18.5%

CCOC(=O)c1ccc(NCC2CNc3ccccc3N2)cc1 (stereo not given)
inactive: [1] 36.2% | [2] -11.2% | [3] 17.7% | [4] -8.35% | [5] 23.2% | [6] 18.2%

CCCS(=O)(=O)CCC(=O)c1cccs1
inactive: [1] -0.05% | [2] -12.1% | [3] -8.4% | [4] -19% | [5] -1.85% | [6] 5.95%

Cc1ccc(-n2nc3c(c(C#N)c2=O)-c2ccccc2C3=O)cc1
inactive: [1] -27.6% | [2] -4.4% | [3] -31.8% | [4] -38.5% | [5] -2.7% | [6] -14.3%

C=C(C)COc1c(C)c(C)c(OCC(C)C)c(C)c1C
inactive: [1] -4.35% | [2] 9.75% | [3] -0.75% | [4] -8.75% | [5] 3.2% | [6] -10.9%

CC1(Br)CC2OC3(Br)C=CC(C)(O)C2(CC1=O)C3(C)C (stereo not given)
inactive: [1] 27.2% | [2] 10.8% | [3] 13.4% | [4] 15.7% | [5] 20.4% | [6] 25.9%

O=C1/C(=C\c2ccccc2)C2C3CCC(C3)C2/C1=C\c1ccccc1 (stereo not given)
inactive: [1] -3.55% | [2] 0.55% | [3] 4.6% | [4] -63.8% | [5] 11.1% | [6] -17.4%

CCCCCn1[nH]nc(C(=O)OC)c1=O (tested in a mixture with another compound)
inactive: [1] 18.8% | [2] 17.1% | [3] 23.1% | [4] 27.5% | [5] 30.5% | [6] 34.4%

O=C(COc1ccccc1)OCCCl
inactive: [1] -7.8% | [2] -15.3% | [3] -15.4% | [4] -67.5% | [5] -25.8% | [6] -75.9%

CC(=O)Nc1ccc(N=NN(C)c2ccccc2)cc1
inactive: [1] 29.4% | [2] 36% | [3] 47.1% | [4] 5.45% | [5] 19.8% | [6] 44.4%

Cc1nc2nnc(N)n2nc1C
inactive: [1] 10.1% | [2] -6.15% | [3] 3.75% | [4] -22% | [5] 8.45% | [6] 4.05%

O=C(Cl)C1C2C=CC(C2)C1C(=O)Cl (stereo not given)
inactive: [1] 3.1% | [2] -20.4% | [3] -2.35% | [4] -9.15% | [5] 15.6% | [6] 2.55%

CCOc1cc2c(cc1O)C(O)C[C@@H]1[C@@H]2CC[C@]2(C)[C@@H](O)CC[C@@H]12 (stereo not given in full)
inactive: [1] 14.8% | [2] -7.9% | [3] 22.7% | [4] 11.9% | [5] 24.2% | [6] 25.1%

CCCCCCCC/C=C\CCCCCCCC(=O)N(C)CC(=O)O
inactive: [1] 43.2% | [2] 38.2% | [3] 39.2% | [4] 21.1% | [5] 30.7% | [6] 29.1%

C=CCCCCCCCCC(=O)NCCN1CCOCC1
active: [1] 84.5% | [2] 93.8% | [3] 99.2% | [4] 93.8% | [5] 91.8% | [6] 98.2%

COc1ccccc1NC(=O)C1=C(C)NC(C)=C(C(=O)Nc2ccccc2OC)C1c1ccc(C(C)C)cc1
inactive: [1] 18.2% | [2] 3.35% | [3] 11.8% | [4] 29.6% | [5] -11.8% | [6] 33.8%

COc1cc(/C=C/C(=O)O)cc(OC)c1O
inactive: [1] 5.65% | [2] -5.05% | [3] -22.9% | [4] 23.1% | [5] 10.8% | [6] 16.5%

ONC1=Nc2cc(Cl)ccc2C(=S)N2CSCC12 (stereo not given)
inactive: [1] 1.55% | [2] 18.6% | [3] -0.25% | [4] 0.45% | [5] -9.8% | [6] 18.8%

COc1ccc(OC)c(CSc2ccc(OC)c(OC)c2)c1
inactive: [1] 18.7% | [2] 31.9% | [3] 43.8% | [4] 13.8% | [5] 57.9% | [6] 33%

CSc1n[n+](-c2ccccc2)cs1
inactive: [1] 6.3% | [2] 6.15% | [3] 4.4% | [4] 6.9% | [5] 21.7% | [6] -3.35%

NC(=O)c1ccccc1C(=O)c1ccccc1
inactive: [1] -35% | [2] 1.85% | [3] -8.6% | [4] -20.1% | [5] -27.1% | [6] -10.3%

N#C/C(=C\c1cc(F)cc(F)c1)c1ccccn1
inactive: [1] 9.7% | [2] -0.95% | [3] 0.65% | [4] 3.25% | [5] 3.2% | [6] 30.2%

CC(=O)n1cc2cc([N+](=O)[O-])ccc2n1
inactive: [1] -13.4% | [2] -13.6% | [3] -1.15% | [4] -91.8% | [5] -1% | [6] -17.1%

O=[N+]([O-])c1ccc(/C(CBr)=N/N2CCCCC2)cc1
inactive: [1] -19.6% | [2] -24.9% | [3] -4.6% | [4] 3.55% | [5] -9.65% | [6] -13.6%

O=C(/C=C(\C(=O)c1cccs1)c1cccs1)c1ccc(C(=O)/C=C(\C(=O)c2cccs2)c2cccs2)cc1
inactive: [1] 3.6% | [2] -23.9% | [3] 19% | [4] -25.1% | [5] -15.6% | [6] -5.85%

CCCCCCCCCCCCOP(=O)(CC(=O)NCc1cc(C(C)(C)C)c(O)c(C(C)(C)C)c1)OCCCCCCCCCCCC
inactive: [1] -1.55% | [2] 3.3% | [3] 21.9% | [4] -7.3% | [5] -2.9% | [6] -9.9%

O=C(Cn1ccc(=O)[nH]c1=O)Nc1ccc(C(=O)O)c(O)c1
inactive: [1] 0.45% | [2] -43.1% | [3] -24.9% | [4] -45.8% | [5] -31.4% | [6] 0.55%

CCOc1ccccc1N1C(=O)C(=O)C(c2nc3ccccc3o2)C(=O)C1=O
inactive: [1] -8.75% | [2] 4.3% | [3] -8.4% | [4] -15.9% | [5] 2.55% | [6] -3.2%

O=c1[nH]n(Cc2ccccn2)c2ccc([N+](=O)[O-])cc12
inactive: [1] 4.1% | [2] -7.8% | [3] -26.8% | [4] 0.95% | [5] 6.45% | [6] -14.2%

O=P(c1ccccc1)(c1ccccc1)c1ccccc1OCc1cccc(COc2ccccc2P(=O)(c2ccccc2)c2ccccc2)n1
inactive: [1] -7.05% | [2] -7.5% | [3] -11.7% | [4] -21.9% | [5] -2.6% | [6] 31.1%

CC12CCC(=O)C=C1CCC1C2CCC2(C)C(C(=O)Cn3c(=O)cc[nH]c3=O)CCC12 (stereo not given)
inactive: [1] 1.2% | [2] -3.7% | [3] -0.5% | [4] 15.8% | [5] -1.35% | [6] 1.85%

Cc1[nH]ccc(=O)c1OC(=O)C12CC3CC(CC(C3)C1)C2
inactive: [1] 15.8% | [2] 16.6% | [3] 36% | [4] 19.2% | [5] 2.7% | [6] 23%

CC(=O)/C=C/C=C\C=C/N=C(c1ccccc1)c1ccccc1
inactive: [1] -7.5% | [2] -1.1% | [3] -2.7% | [4] 3% | [5] 26.1% | [6] -3.85%

CCC[CH2][Sn]1([CH2]CCC)[O]C2C(CO)OC(n3c(Br)c(C(N)=O)c4c(N)ncnc43)C2[O]1 (stereo not given)
active: [1] 98.3% | [2] 98.4% | [3] 98.7% | [4] 97.5% | [5] 97.5% | [6] 98.5%

CC1OC(n2ccc(NC(=O)c3ccc(NC(=O)C(C)(N)CO)cc3)nc2=O)CCC1OC1OC(C)C(N(C)C)C(O)C1O (stereo not given)
inactive: [1] 30.4% | [2] -0.8% | [3] 6.05% | [4] 6% | [5] 1.75% | [6] 28.8%

CCCCCCc1cc2cc(C(=O)Nc3nc(C45CC6CC(CC(C6)C4)C5)cs3)c(=O)oc2cc1O
inactive: [1] -16.4% | [2] -19.8% | [3] -1.15% | [4] 17.9% | [5] -16.6% | [6] -11.7%

O=P(O)(Cc1ccccc1)OCC1(O)OCC(O)C(O)C1O (stereo not given)
inactive: [1] -16.1% | [2] -6.35% | [3] -28.6% | [4] 12.7% | [5] -19.8% | [6] -23.2%

C1CCCNCCNCCNCC1
inactive: [1] -4.4% | [2] -17.1% | [3] -18.9% | [4] 16.1% | [5] -20.8% | [6] 19.1%

CC1=C(C(=O)Nc2ccccc2C)C(c2ccco2)C(C(=O)Nc2ccccc2C)=C(C)N1C
inactive: [1] -7.45% | [2] -6.6% | [3] -38.1% | [4] -15.5% | [5] -9.6% | [6] -8.8%

CC12CC3CC(O)(C1)CC(O)(C3)C2
inactive: [1] 7.25% | [2] -11.1% | [3] -1.45% | [4] 22.2% | [5] -8.3% | [6] 4.15%
